# PubChem BioAssay AID1508600 (Functional Genomics Laboratory (NCATS/FGL), 2020)
# Hit rate of the full screen: of about 53,000 sequences, about 3,700 (7%) were called active. This excerpt belongs to a sample that is enriched for actives. A number with no mark means an inactive call.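 Rule for the calls: active = gene knockdowns whose robust z-score for IL-1 alpha signal is at least 2 or at most -2, so actives lie on both sides; inactive = the rest.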
# Assay: Components of the Cytosolic LPS Sensing Pathway: Gene Identification via Genome-wide siRNA Screen;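 note: robust z of the log signal after scaling to non-targeting control siRNA wells of the plate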
# Details: RAW264.7 macrophages, IL-1a HTRF, actives lie on both sides, screened at 100 nM (by protocol), cells primed 5 h with Pam3CSK4 first
# Method in brief: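 Read-out: IL-1a HTRF on supernatant, divided by plate negative-control median ×100, log-transformed and converted to robust z-score. Cells were RAW264.7 given 100 nM siRNA, Pam3CSK4-primed 5 hours, then LipidA-transfected 24 hour.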
row,Sequence,z-score
1,GGCCAUGCCUUUGUAUGCUTT against Tbc1d25,-0.155
2,GGAGAGUAAAACCAAUACATT against Fam76a,-0.0433
3,GCUCCUGGGAUACGUAUUATT against Abhd16a,-2 (active)
4,CCAAGAUUCUCCUGAAUUATT against Plod2,-0.183
5,GGAAGCAACUUGGAAUUUGTT against Ctnna3,0.886
6,GGCUUCCCGGAGUAACAAUTT against Dlgap1,-0.742
7,GCUAGAUAUCCGGAACCAATT against Ndufv3,-0.752
8,GGCCAAGUUUGACAAGGAATT against Nap1l5,2.32 (active)
9,GGCCGUGUGCAUCUUUGUGTT against Gpr20,1.43
10,GGAUUAAUUAAUACUUGGCTT against Rps9,0.986
11,GGUUGUAUGUUGUGUGUUUTT against Cyrib,2.36 (active)
12,CGGUUUUGUCAAAGCCCUGTT against Junb,0.322
13,GCGAAAAAGAUCGUCCUUGTT against Polr3a,-0.444
14,GGGACAAUUCAGGAUGGAGTT against Ift88,0.0559
15,GGCCAAUAAAGAAACAAACTT against Cst9,1.08
16,GGAAGAAGGAACAUGAUCUTT against Mrpl52,-0.928
17,CCCUCCGUGUUUUUAAGAUTT against Tbl2,0.176
18,GGAGCAAUUAAAGGUGUCATT against Fpr-rs3,-0.159
19,GGUGUGAGAUCGAAUCAGATT against Arhgef18,0.503
20,GUUUCUCCAUGGAGUCAUUTT against Psmb5,-0.742
21,GGUGCUCAGCAUGUUUGCUTT against Avpr1b,-1.06
22,GCCAUCGAUACCACAACACTT against Slfn8,-1.61

row,Sequence,z-score
1,GGGUCUUAUGGAAGUGUUUTT against Stk3,7.27 (active)
2,CCUAAUGUACACUAACUAUTT against Hsd17b14,1.84
3,GCACCUUCAGCUAUCUAACTT against Nepn,0.478
4,GCCAUAUGGGCAGAUGUUUTT against Sec24b,-0.682
5,GGAGAUAAAUCCUUUGCAUTT against Zfp119a,1.74
6,GGCUGUUUUUACCCUACUUTT against Vmn1r72,-0.441
7,GCAGAUAAUCUAGCAAAGATT against Agps,0.903
8,CCUGUACAGUUGGAAACAUTT against Snrpd1,-2.02 (active)
9,CCUGAAACAUUCAGUGUCUTT against Apool,0.293
10,GGCUUGCAUAUCUAUUGGATT against Map2k6,2.61 (active)
11,GCUAAUCCCAUCUCGUCCUTT against 3110009E18Rik,1.15
12,CCUAUACCCUGGAAAGGCATT against Pigz,1.59
13,GGCCUAAAUUGACAAACUUTT against Oga,1.04
14,CCAGAAUGUCACUGCCAGUTT against Zfy1,1.34
15,GCAUUCACCGUACGUAUUCTT against Id4,0.187
16,GGUGGACCUGCACUUUACCTT against Fam135b,0.67
17,GGGAAACUUCUUCAUGGGUTT against Dazap2,0.0384
18,GCUCAAACACUUACACACUTT against Alcam,-0.616
19,GGCUUAAAUGCGUUCUACATT against Slc25a3,0.0986
20,GGCAUACCUGGAGAAGUGUTT against Prr5l,-2.31 (active)
21,GGCCAGAUAGCAAAACAGCTT against Mpst,0.897
22,GGAAUUAAGAAGACAAUUCTT against Emc2,-1.22

row,Sequence,z-score
1,CGUCCUGUCGCUGAUUAAATT against Tcl1,0.323
2,GCAAAGUUCACCUAAUUGGTT against Lipc,-1.03
3,CCGGUUGAGUUCACAGAAUTT against Atad3aos,-2.44 (active)
4,GCACUUAUGAUGUCCUAUUTT against Sema4b,0.606
5,GGACUCAAACGACACAUGCTT against Eci2,2.42 (active)
6,GCCAACAGUAACGGUAUUGTT against Patz1,-2.04 (active)
7,CCACUUUAAAGGCUCUUCUTT against H3c8,-2.17 (active)
8,GCCACUCAAAGUUCGAAGGTT against Tmem51,-0.515
9,CCCUCAAAACCUAUGCCUUTT against Ugt1a2,0.715
10,CCUUCUAGUGCAUCAGUGGTT against Olfr890,-0.508
11,GGUCUGUCUCGUCUACAAUTT against Gstm1,2.98 (active)
12,GCUAAACAUAAAAAUCGACTT against Garre1,-1.27
13,GGUUCUGGUGGUGAAUGUGTT against Kcnd1,-1.51
14,GAUUUUCUUUGUUCAUCUCTT against Olfr727,-0.535
15,CCCUUCUCUGAGACAACACTT against Tcirg1,1.42
16,GGAUGUGGUUCGAGUAUGGTT against Pou5f1,1.79
17,GCCAUUCAAAAAUCAGCCGTT against Ddi2,-2.02 (active)
18,GCUUACAAGGCAUGUAUGATT against Rccd1,3.46 (active)
19,GGAAUUCCAAGUCAUUAUUTT against B230340J04Rik,0.664
20,GGGAAAUUGUGUAGCAGCUTT against Slc25a29,-2.76 (active)
21,CGUAAACACUCCUAACUUUTT against Hif1a,-0.543
22,GGUGCUCAAAUCCUCUUGATT against Ctps,-0.0545

row,Sequence,z-score
1,GGAAGACUUGGCUACACAATT against Rab40c,-1.04
2,GGACAACUCGAGUCUUAAATT against Poln,1
3,GCUGACUAAGGCUUGUAAUTT against Hrnr,-0.194
4,GCCAUGAUGCAUUAUGUAUTT against Haglr,-0.331
5,GGAAUGUGUCUUCUCAAGUTT against A530021J07Rik,2.35 (active)
6,CCCUUACUUAGUCUCCACUTT against Olig1,-0.025
7,GGAUGACUGUAAGUUACGGTT against Mast2,-0.229
8,GGUACACAACCAUCCUUGATT against Olfr600,-2.33 (active)
9,CAGCAUCUUUGAUUGUCUGTT against Tssc4,2.15 (active)
10,GACCUUUCUCUUCUUGGCUTT against Olfr434,-2.1 (active)
11,GGGUUUCUUCCCUGAGCUATT against Nxf7,-1.97
12,GCAGAAGCCUGUGGGAUCUTT against Tex43,-0.102
13,GGUGUAACACUCAUUUAUCTT against Ifitm3,2.88 (active)
14,GGGUAUUUUGACAAUUUGGTT against Lrig3,-0.576
15,GAGCAUCUGUGUAGAAGUGTT against Thrsp,0.786
16,GGAGGAGAUUGUCCAGAAATT against Ecm1,1.2
17,GCUGAUCAAAUUGGCCUGUTT against Olfr984,-0.703
18,GGUUUGAGAAUUUGAAGGUTT against Map2k3os,0.273
19,CCAGGAUUACAUCCGGACATT against Srbd1,-0.379
20,CCAGAAGCCAUUAACUAUGTT against Lck,-0.479
21,GCAUUCGAAAUGAAGAUAATT against Dnajb1,-1.75
22,GGACACUUCCAAGUAUUGGTT against Tns1,-2.11 (active)

row,Sequence,z-score
1,GACCAGAAAUUUAAGUGCUTT against Dnajc30,1.5
2,GGUUCAAGGAUGAAUUAGATT against Trappc6b,-2.03 (active)
3,GCAUCCUACUUCUCAACUUTT against Ceacam12,0.328
4,GGAGGAUGGAGUCAUAUAUTT against Gm773,-0.41
5,GCUGGACCCACACAAAAAGTT against Rhbdl3,-0.0513
6,GGGCUGUGAGCUCUGUUCATT against Rspo1,0.188
7,CGUGUUGUACUACGUAUAUTT against Abtb1,-0.172
8,CCUGGUAAUCACAAUUUCGTT against Tor1b,-0.655
9,GGAGAUUGUUAUGCAAAAATT against Dnah5,0.178
10,GCUAGUUAAUGGUAACAUATT against Sult1d1,-1.68
11,GGAUCUUGAUCCACAUCUCTT against Padi6,-2.47 (active)
12,GGAGAAAACACAAUGUCUUTT against Limd1,0.441
13,GGAUCCUUAAUCGAUACACTT against Gng3,2.38 (active)
14,GUCCCAGUACUUCUUGUUUTT against Vmn1r27,0.675
15,GGGUUGAUUUGGUGUUUUATT against Usp46,0.673
16,GCAGAAGUUCAUUUUCCUATT against Olfr145,0.969
17,GGCAACAGUAUUUAUGAAUTT against Sim2,-0.45
18,GGAAUUAUCUGAGCCUGUGTT against Fam193b,-0.0725
19,GGACAAGAUUGUAUCUGCATT against Olfr1507,-0.56
20,GGCCAGACACUACAGGUAATT against Aldh16a1,0.0594
